{"source": "PubChem BioAssay (NCATS)", "note": "Records with an inconclusive call do not appear. Where a call stands in place of a potency, no number is given. Activity calls are given as the source filed them. The call rests on the fitted dose curve; in most records, active means well fitted inhibition curve with a large enough effect; inconclusive means small, poorly fitted or top-dose-only effect; inactive means no such curve, though single readings can be large or run the other way. Potency means the concentration at half of the fitted maximal effect.", "data": [{"target": "M-phase phosphoprotein 8 (Homo sapiens) (UniProt Q99549)", "sequence (Q99549 whole entry, looked up)": "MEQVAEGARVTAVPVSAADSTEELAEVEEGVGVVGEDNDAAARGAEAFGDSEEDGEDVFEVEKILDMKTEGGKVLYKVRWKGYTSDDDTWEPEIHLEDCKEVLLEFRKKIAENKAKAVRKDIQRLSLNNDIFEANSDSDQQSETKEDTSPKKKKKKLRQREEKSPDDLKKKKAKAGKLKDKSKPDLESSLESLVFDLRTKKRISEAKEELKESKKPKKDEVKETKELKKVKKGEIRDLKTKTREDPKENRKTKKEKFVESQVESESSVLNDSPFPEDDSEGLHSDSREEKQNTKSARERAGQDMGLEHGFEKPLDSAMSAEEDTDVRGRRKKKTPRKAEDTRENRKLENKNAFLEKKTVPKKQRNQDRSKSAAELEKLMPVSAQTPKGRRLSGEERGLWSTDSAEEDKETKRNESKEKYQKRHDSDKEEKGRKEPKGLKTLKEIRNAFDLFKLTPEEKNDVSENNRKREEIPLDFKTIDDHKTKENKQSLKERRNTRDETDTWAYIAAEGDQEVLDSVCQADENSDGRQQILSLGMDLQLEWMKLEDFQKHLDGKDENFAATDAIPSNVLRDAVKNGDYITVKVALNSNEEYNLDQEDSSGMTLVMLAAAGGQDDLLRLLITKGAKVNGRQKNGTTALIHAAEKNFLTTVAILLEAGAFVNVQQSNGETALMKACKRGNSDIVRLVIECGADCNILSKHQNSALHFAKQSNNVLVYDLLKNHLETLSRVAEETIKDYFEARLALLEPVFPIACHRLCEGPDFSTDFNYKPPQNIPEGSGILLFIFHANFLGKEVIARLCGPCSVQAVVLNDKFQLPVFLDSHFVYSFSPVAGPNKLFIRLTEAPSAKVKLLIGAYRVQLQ", "test": "qHTS Validation Assay for Inhibitors for MPP8 Chromodomain Interactions with Methylated Histone Tails (AID 488949); further: nearly all actives have a fitted effect of over 55% in size", "settings": "AlphaScreen MPP8 binding to H3K9me3 peptide; series mostly up to 114 µM", "description": "As our understanding of epigenetics expands, it is becoming clear that players in this field are potential targets for drug development. This area of epigenetic therapy has established applications for the treatment of cancer and neurological diseases. We have been involved in this field for a number of years and have performed high-throughput screens to identify the first small molecule inhibitors of protein methyltransferases. These methyltransferases target multiple substrates, and thus regulate many arms of an epigenetic pathway. The methylation of different substrates often generates docking sites for effector proteins that harbor binding domains (chromo, tudor, PHD, MBT and ANK repeats). It has been proposed that the binding sites generated for different proteins by these post-translational modifcations mediate downstream effects on chromatin. Consistent with this theory, di- and tri-methylation of histone H3K9 facilitates the binding of heterochromatin protein HP1. The HP1 protein harbors a chromodomain that is responsible for the methyl-dependent interaction between HP1 and lysine 9 of histone H3. HP1 was first described in flies as a heterochromatin associated protein that can regulate gene silencing. It harbors a chromodomain that binds H3K9me3. In addition, it harbors a chromoshadow domain that interacts with a large number of proteins that are involved in heterochromatin formation and gene repression. There are three highly related HP1 isoforms. All three variants are associated with pericentric heterochromatin and it is not clear whether they have specific or redundant functions. MPP8 is also involved in the repression of gene in euchromatic regions (unpublished data) and like HP1 its chromodomain binds H3K9me3. MPP8 harbors an ankyrin repeat region that is likely involved in binding and recruiting interacting proteins with transcriptional repressive function, much like the chromoshadow domain of HP1 does. We hypothesize that by inhibiting specific protein-protein interactions we will be able to develop compounds that block a single arm of an epigenetic pathway. The specificity attained by blocking a single protein-protein interaction will be far greater than that attained by blocking the enzyme that regulates one of many interactions. Low-affinity protein-protein interactions (Kd in the single- to double-digit micromolar range) such as those discussed here have been very difficult to assay by traditional techniques such as fluorescence polarization or fluorescence resonance energy transfer. We have developed a sensitive chemiluminescence-based assay (Quinn, et al. 2009), which serves as the starting point for this project. The following is a validation assay to identify lead compounds that can block methyl-dependent protein-protein interactions (specifically MPP8), which can be used as probes to analyze these methyl-driven interactions and perhaps even developed into targeted epigenetic therapies. Assay Provider: Mark T. Bedford, MD Anderson Screening Center PI: Austin, C.P. Screening Center: NIH Chemical Genomics Center [NCGC]\nTo each well, 2 uL of MPP8 protein (final 50 nM) and 1 uL biotinylated histone peptide trimethylated at Lys9 [b-H3(1-18)K9me3] (final 50 nM) was added in 1x PBS buffer, pH 7.4, containing 0.01% Tween-20 using a nanoliter dispenser. Formation of a protein-peptide complex proceeded at room temperature for 30 min. A Kalypsys pin-tool was employed to transfer 23 nL of library compound solution in DMSO to each well. Aurintricarboxylic acid (ATA) was used as an intraplate control with a 12-point titration in duplicate. Following a 30 min incubation of the protein-peptide complex with compounds at room temperature, a mixture of 40 ug/mL each streptavidin-coated donor and nickel chelate acceptor AlphaScreen beads (final 10 ug/mL) was added in a 1 uL dispense for a final volume of 4 uL. Plates were incubated protected from the light for 30 min at room temperature. […]", "values": [{"smiles": "Cc1c(C)c2c(c(C)c1O)CCC(C)(CN1CCN(c3cc(N4CCCC4)nc(N4CCCC4)n3)CC1)O2", "note": "(centres undefined)", "Potency": "11.2 µM (active)"}, {"smiles": "CC(=O)SC1CC2=CC(=O)CC[C@]2(C)C2CC[C@@]3(C)[C@@H](CC[C@@]34CCC(=O)O4)C12", "note": "(some centres undefined)", "Potency": "inactive"}, {"smiles": "CC(=O)O[C@]1(C(C)=O)CC[C@H]2C3C=C(Cl)C4=CC(=O)[C@@H]5C[C@H]5[C@]4(C)C3CC[C@@]21C", "note": "(some centres undefined)", "Potency": "inactive"}, {"smiles": "O=S(=O)(O)C1CCNCC1", "Potency": "inactive"}, {"smiles": "C[C@]12C[C@H](O)C3[C@@H](CCC4=CC(=O)CC[C@@]43C)[C@@H]1CC[C@@H]2C(=O)CO", "note": "(some centres undefined)", "Potency": "inactive"}, {"smiles": "C#C[C@]1(O)CC[C@H]2C3CCC4=Cc5oncc5CC4(C)C3CCC21C", "note": "(some centres undefined)", "Potency": "inactive"}, {"smiles": "C[C@H]1c2cccc(O)c2C(O)=C2C(=O)[C@]3(O)C(O)=C(C(N)=O)C(=O)C(N(C)C)[C@@H]3[C@@H](O)C21", "note": "(some centres undefined)", "Potency": "inactive"}, {"smiles": "N#CC(Cc1ccc(O)c(O)c1)C(=O)N1CCc2ccccc21", "note": "(centres undefined)", "Potency": "17.8 µM (active)"}, {"smiles": "CCCCN1CCC(COC(=O)c2cc(Cl)c(N)c3c2OCCO3)CC1", "Potency": "inactive"}, {"smiles": "CC[C@H](C)C(=O)O[C@H]1CCC=C2C=C[C@H](C)[C@H](CC[C@@H]3C[C@H](O)CC(=O)O3)C21", "note": "(some centres undefined)", "Potency": "inactive"}, {"smiles": "CC(C)C[C@H](N)CSSC[C@@H](N)CC(C)C", "Potency": "50.1 µM (active)"}, {"smiles": "Nc1nc(Cl)nc2c1ncn2[C@@H]1O[C@H](COP(=O)(O)OP(=O)(O)OP(=O)(O)O)[C@H](O)[C@H]1O", "Potency": "inactive"}, {"smiles": "Cc1cc(N)c2ccccc2[n+]1CCCCCCCCCCCCCC[n+]1c(C)cc(N)c2ccccc21", "Potency": "39.8 µM (active)"}, {"smiles": "N#Cc1c(-c2ccccc2)no[n+]1[O-]", "Potency": "inactive"}]}]}
